Assay results published in PubChem BioAssay (NCI).
This is part of a sample that, as a whole, favours compounds with a hit. Of some 79,000 tested, about 15% had one in any assay. Active and inactive are the calls of the source. Cut-off read from the data, not from the text of the source: active = growth inhibition above about 70%; inactive = the rest.

Assay: NCI Yeast Anticancer Drug Screen. Data for the sgs1 mgt1 strain (AID 161);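 note: 0% = growth of cultures given vehicle only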
Conditions: S. cerevisiae sgs1 mgt1 strain, at 50.0 µM, stronger effect = higher value
How it was run: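 Read-out: growth inhibition vs vehicle controls. Cells: mutant yeast strain deficient in DNA damage repair.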

| SMILES | growth inhibition |
| --- | --- |
| CC(=O)Oc1ccc[nH]c1=O | 0.9% (inactive) |
| Nc1nc(N)c(CCCCc2ccc([N+](=O)[O-])cc2)c(N)n1 | 24.1% (inactive) |
| O=[N+]([O-])c1ccc(C(O)C(c2ccccc2)S(=O)(=O)N2CCCCC2)cc1 (configuration not stated) | 17.1% (inactive) |
| CC1CC(=O)Nc2ncnc(N)c21 (configuration not stated) | 2.3% (inactive) |
| CCC(=O)NCCc1ccccc1 | 14.3% (inactive) |
| Cc1nc2ccccc2nc1CC(=N)c1ccccc1 | -5.85% (inactive) |
| COc1ccc(C2C(Cl)C(=O)N2NC(=O)c2ccc(NC(C)=O)cc2)cc1 (configuration not stated) | -49.9% (inactive) |
| CC1CCC2C1(C)CCC1C2(C)CCC2(C)C3CC(C)(C)CCC3(C)CCC12C (configuration not stated) | -12.8% (inactive) |
| Cc1cccc(NS(=O)(=O)c2ccc3c(c2)OCCOCCOCCOCCO3)c1 | 7.05% (inactive) |
| Oc1ccccc1-c1nnc2n1N=C(c1ccc(-c3ccccc3)cc1)CS2 | 23.4% (inactive) |
| CCCCOCCC1CCNCC1 | -51.5% (inactive) |
| CCOC(CN(C)C)OCC | 4.1% (inactive) |
| COc1ccc(N=C2c3cc([N+](=O)[O-])ccc3-c3c2cccc3[N+](=O)[O-])cc1 | -4.1% (inactive) |
| C=CCSC(=S)Nc1nc2ccc(C)cc2s1 | 0.25% (inactive) |
| NS(=O)(=O)c1ccc(Nc2c3ccccc3nc3cc(Cl)ccc23)cc1 | 6.9% (inactive) |
| NC(=S)N/N=C1\C(=O)N(CCc2ccccc2)C(=O)C1C(=O)NCCc1ccccc1 (configuration not stated) | -35.6% (inactive) |
| O=S1(=O)OCCC1C(O)(c1ccccc1)c1ccccc1 (configuration not stated) | 6.8% (inactive) |
